Assay results from PMC5540273 (PLoS ONE, 2017).

Assays:
GRK3 = system: T1, GRK3
T1 construct: gene ADRBK2

ERK2 = system: T2, ERK2
T2 construct: gene MAPK1

ERK3 = system: T3, ERK3
T3 construct: gene MAPK6

ERK4 = system: T4, ERK4
T4 construct: gene MAPK4
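Note: kd values determined as follow-up on hits from a single-replicate KINOMEscan panel screen.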

## CS(=O)(=O)CCNCc1nc(-c2ccc3ncnc(Nc4ccc5c(cnn5Cc5ccccc5)c4)c3c2)cs1.Cl.Cl [GW569716]
ERBB3
  Kd: 0.069 µM
ERBB4
  Kd: 0.0082 µM

## CS(=O)(=O)CCNCc1nc(-c2ccc3ncnc(Nc4ccc(OCc5ccccc5)c(Cl)c4)c3c2)cs1.Cl [GW582764]
ERBB4
  Kd: 0.069 µM
GRK3
  Kd: > 10 µM

## Cc1ccc(-c2nc(Nc3ccncc3)c3ccccc3n2)s1 [GSK189015]
ERK2
  Kd: > 10 µM

## CC(=O)c1c(C)c2cnc(Nc3ccc(N4CCNCC4)cn3)nc2n(C2CCCC2)c1=O
ERK3
  Kd: > 10 µM

## CCn1c(-c2c(N)noc2C)nc2cnccc21 [SB-737856]
ERK3
  Kd: > 10 µM

## Cc1nccc(-c2c(-c3ccc(F)cc3)ncn2CCCN2CCOCC2)n1.Cl [SB-282975]
ERK4
  Kd: > 10 µM

## Cc1c(Cn2c3ccccc3n3c(=O)cc(N4CCOCC4)nc23)cccc1C(F)(F)F [GSK2306394]
ERK4
  Kd: > 10 µM

## Cn1cnc2c(N)ncnc21 [SKF-97623]
FLT3-autoinhibited
  Kd: > 10 µM

## CS(=O)(=O)Cc1ccc(Nc2nccc(-c3c(-c4cccc(NC(=O)C5CCCCC5)c4)nn4ncccc34)n2)cc1 [GSK350559]
FLT3
  Kd: 0.074 µM

## O=C(Nc1n[nH]c2nc(-c3cccs3)c(Br)cc12)C1CC1 [SB-735297]
FLT3
  Kd: 0.15 µM

## Cn1cncc1C(=O)NC1CCN(c2ccnc(Nc3ccc(F)cc3)n2)C1 (stereo not drawn) [GSK1379717]
FLT4
  Kd: > 10 µM

## COC(=O)C(Cc1ccccc1)NC(=O)NC1CCN(c2ccnc(Nc3ccc(F)cc3)n2)C1 (stereo not drawn) [GSK1379714]
GRK1
  Kd: > 10 µM

## CNc1nc(-c2ccc3c(N)n[nH]c3c2)cc(N2C[C@@H](C(=O)Nc3ccccc3)CC[C@H]2C)n1 [GSK2298859]
GRK1
  Kd: > 10 µM
